The whole screen tested about 53,000 sequences, of which about 3,700 (7%) were called active. The sample as a whole holds a higher share of actives than the screen did. Unmarked numbers belong to inactive results.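 Rule for the calls: active = gene knockdowns whose robust z-score for IL-1 alpha signal is at least 2 or at most -2, so actives lie on both sides; inactive = the rest.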

A short description of the assay: Components of the Cytosolic LPS Sensing Pathway: Gene Identification via Genome-wide siRNA Screen.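 Note: robust z of the log signal after scaling to non-targeting control siRNA wells of the plate.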 The note with it: RAW264.7 macrophages, IL-1a HTRF, actives lie on both sides, screened at 100 nM (by protocol), cells primed 5 h with Pam3CSK4 first. The essentials:
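Three distinct siRNAs per gene were tested singly at 100 nM in RAW264.7 macrophages. Following Pam3CSK4 priming and 24 hour LipidA transfection, IL-1a secretion was read by HTRF.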
For orientation: Time-resolved FRET reads energy transfer from a long-lived donor to a nearby acceptor.
On to GGGUUUGCACUAGUUUAUUTT against Rap1a, for which the z-score is 0.632. Take CGACAUUGAUAUCGUGCGCTT against Gadd45g: the z-score is -0.827. For GGUGAUCAAGGACAUUUAATT against Psma5, the z-score is 0.0545. GGCUUGAUCAUGACUUAAATT against Armc8: the z-score is 0.638. As to GGUUGUGACAAUGUGAUCCTT against Coro1a, the z-score is -2.22 (active).

For the sequence GGAUGCAUGAGAAAUGUUATT against Tbc1d14, the z-score was -0.0572. In the case of GCUUCUGUAAAUCCCAUAUTT against Olfr26, the z-score was -0.0814. Turning to CCCACAGCUCUGACAUUUUTT against Fbxo6, the z-score is -0.315. GGAUUUCGAGAAAAUCAACTT against Kctd4: the z-score is -0.225. On to CGAAGUUACGAGCAUCCACTT against Crhr2, for which the z-score was 3.81 (active). With CCUAAGCUUAGAUCAACAUTT against Dhx36, the z-score was -0.735.

Regarding GGACCUUUUUAUCCAACGCTT against Mcts2, the z-score is 0.46.

As to CUCUAGCUACUAUUUUCUCTT against Olfr824, the z-score is -1.57.

For the sequence GGAAAGAUUGUACCAGUUGTT against Cmpk1, the z-score is 2.58 (active). Turning to CCGUACAUAUGGUGAUCCATT against Rtn1, the z-score was -0.162. Take GGACGCAUGAUGUGGGUUCTT against Tmem41a: the z-score is -0.626. The value for GGAAUUGGGUAGUACAAAATT against Irak1 was 0.282; that for GCAUAGCAGAGAUGAUUCUTT against Trip12 was 2.15 (active). Consider GGCUGAAGGAGCAAUCAAATT against L3mbtl3, for which the z-score is 1.85. On to GGAGCUGGACAAGUUCAUGTT against Clrn1, for which the z-score is -0.994. Under GCCACGACCUGGAACAACUTT against Taf6l stands -0.479.

In the case of GGAUGUCUUUUUAAGGUUUTT against Eid1, the z-score was 0.987. On to GAUCUUAGCUGUGUGUGUGTT against Pf4, for which the z-score is -2.57 (active). The value for GGGAAGGAUUUUUGAUGAUTT against Arfgap1 was 1.33. With GGAGAUGAACCAUUAUGUCTT against Mycbp, the z-score is -2.03 (active). In the case of GGAUAGGUUUCUGUAUUUATT against Znrf1, the z-score is 0.621. For GCAUUGUGCUCAAAUCUGCTT against C1qtnf7, the z-score is -0.168.

Consider CGGAACUCUGCCACAAGUUTT against Zfp36, for which the z-score is 1.27. On to CGAUCGGCGACCUUUUAGATT against Irak3, for which the z-score is -0.527. Regarding GCCCACCGACUUUAUUAACTT against Tfap2d, the z-score was 0.541. As to UCAACAGGGCUGAUAUCCCTT against Acsl5, the z-score is -1.61. The value for GCAGUAACUGUGUCAAAAUTT against Zan was 0.879; that for GGAGUGUUGGGAGCAGGAATT against Tnni1 was 2.71 (active). Under CCCUAGCGGAAAUUGUCAATT against Nono stands 0.328; under GGAUGAAGGAAUCCAUGCATT against Pcdhga6, -0.133. Turning to GGCUAUGGACCGAAAGAUUTT against Dgcr6, the z-score was -1.42. The value for GGAUAACACCACCAACUAUTT against Akap8l was 0.456; that for GGUAUUUGGAGUACCCUUUTT against Arhgap11a was 0.196. Consider CCAGACAGAAGGGUUAGCUTT against Mrps36, for which the z-score is -2.03 (active). GCCGGAGUGCACAAUCAAATT against Rarres2: the z-score was 0.908. Under GGCUAAGAAACUGAAGAGATT against Ccm2l stands -1.59; under GCUCAGUCAUGUGACCGCATT against Fbxl18, 2.93 (active); under GCUAGAAUUCAUGUUUCGUTT against Dgkg, 0.487. On to GCAAAUGAGAGGUCUGUUGTT against Olfr1024, for which the z-score is -2.52 (active).

As for GGAGAUGAGCUGUAUGUGATT against Nudt19, the z-score is 0.862. Regarding GGACCAAGAACCAGCAAUGTT against Defb6, the z-score was -0.69. The value for CCCUCUAUCCUUAAACCAUTT against Erg28 was -0.549.

With CCCGUUGCUUUAGAGCUCUTT against Dph2, the z-score was 0.912. The value for GGUGAUCCUUAUGCUGUUATT against Ehmt2 was 0.305; that for GAGAACAAGCCUAAGCCCATT against V1rb5 was 1.44; that for GGAAAUAAUGUUACUGACATT against Zfp445 was -0.178. In the case of GGGCCUUGUUUUAGGAAUUTT against Lap3, the z-score is 2.2 (active).

On to GGGUGAUUGAUCACUACUUTT against Olfr279, for which the z-score is 0.784. As to GGUGGAAGAUGAGAAAGAGTT against Tmem139, the z-score was -1.21. Under GGAGAAAUGAAGGUAUACATT against Cert1 stands -1.12; under GGAGAAAGAAGCUAGUGAGTT against Gm6787, -2.77 (active); under GGCGACAGCUAAGUGUUGGTT against Gprc5a, -0.0528.

Take GGCUCAAGCUAUGAAGAGATT against Gstm4: the z-score is -0.195. Take GGAUCCAUCCGUCUCUAAGTT against Rprd2: the z-score was 0.628. Under GCCCGGUCCUUUACUACAUTT against Sdk1 stands 0.595; under GGUGGAAUGAGGAAACAACTT against Cck, -0.945; under CCUCUAGAUAGUGUUAGAGTT against Smarcd1, -2.19 (active). In the case of GGAUUCAUAGACUUCAUAGTT against Impdh1, the z-score was 0.608. Regarding GGAGAAUGGAAAGUAUGGGTT against D1Pas1, the z-score is -1.99. In the case of GCCAGUGGUAGCGAUAUGATT against Zscan4c, the z-score is -0.263. As for GGUUCAGGUUCUUCUAAAATT against Cd109, the z-score is 1.42. Regarding GGACUGAGUCAGAUUUACATT against Foxn2, the z-score is -0.622. As to CCCUUGCUUGCUAAGAUUUTT against Scyl3, the z-score was -0.684. The value for CCCUAACUUAAUAAAACCUTT against Triobp was -2.41 (active); that for CGCAUUUUCUCUCGAGCUUTT against Slc25a30 was -0.34. Regarding GGCCUUCAGUCAAGCAUCATT against Myom1, the z-score is 0.906. Turning to GGAUCAUGUCAUCACAAAATT against Fzd3, the z-score was -0.319. Regarding GGUGGUGAUUCACCUCCAATT against Tnfrsf12a, the z-score is -2.23 (active). In the case of GCCUGAUAUCAACAUAGGATT against Pth2r, the z-score was 0.802. GCCGAUGACACUAUCUACCTT against Cryz: the z-score is 0.465. As to GGCUUUGAACAGGAAAGACTT against Ube2z, the z-score was -0.417.

For GGGAGUUGAGAAGACAUAATT against Lim2, the z-score is 0.223.

On to CCAACAAUGUUUAAAGGAUTT against Olfr476, for which the z-score was -0.32. Consider GGAUGAAUGGAGAACUGAATT against Afap1l1, for which the z-score was -1.21. With CGACCCUCUAAGGAUAUGCTT against Zfp456, the z-score was 1.01. Regarding AAAAGAUGCAUGUCUCCUUTT against Hbq1a, the z-score was -1.76. For GGAUCAUUUACAUUCAUACTT against Alg12, the z-score was -2.6 (active). Turning to GGUGAAGCCAGUUUCUUUATT against Traf3ip2, the z-score is 0.107. With GCAAGGUAUUCCAUGCUCATT against Psg27, the z-score was -0.616. GCCUAUGAUAAGUCUGUGUTT against Ifitm10: the z-score was -2.25 (active). Under GCACAUCGAAAAUGCCCUGTT against Cpt1c stands -0.154. With GGGACACUGUGUCCCUUCUTT against Tmem189, the z-score was -0.0937. GGACUCUGGACCUUAUGCUTT against Tmem202: the z-score was -0.921. Take GGUGUACCCUGAAUUUGAATT against Wdr62: the z-score is -1.67. For GGCCAAGACACCCUUGUUUTT against Zfp524, the z-score is -0.376.

Turning to GCUUAGUGGUUCUUAUUUGTT against Olfr893, the z-score was -0.214.

For CCUUCUACUGGCAACCUAUTT against Zfp110, the z-score was 0.25.

As to CGGACUUACCAAAAGCGCATT against Lss, the z-score is 3.16 (active). The value for GGUGGAAUAACAGAUAAAATT against Cutc was 0.255. Regarding GGAUGUGGAGUCACUGAUGTT against Ccdc91, the z-score was -0.863.

GCUAUUUGACUUGUUGUAATT against Rab30: the z-score was 0.269.

For the sequence GGAUGCUUUAACUUCAAACTT against Crebrf, the z-score was 2.56 (active). GCCGUGCAAAGUUUAUUCATT against Nme8: the z-score is 1.06. For GGUCUACGGCACCUUCUAUTT against Bsnd, the z-score was -0.438. In the case of CCAUAUUGAAACCUCAUUUTT against Fam126a, the z-score was -2.33 (active).

On to AUCUCUCGGUGGUGGACUGTT against Olfr1474, for which the z-score was 0.583.

On to GGCUCUGUGUUGGUAAUGATT against Yipf1, for which the z-score was -0.538.

For the sequence CGGUGACGACGGAAUUCUATT against Cpne4, the z-score is -1.42. GGAAGAUGAAGAGUCAGAGTT against Setd1b: the z-score was -2.52 (active).

For CCAUUCCUACAGCAUGCGUTT against Slc27a1, the z-score is 0.523. With CCGAGCUAGAUCAGCUAUUTT against Mertk, the z-score is -1.45. On to GGAAUUCUCUCAGCAGAAGTT against 1110038F14Rik, for which the z-score is -2.17 (active). For CCACAAAGAAUGCAUUACUTT against Eml3, the z-score is -0.912.

Source of the values: PubChem BioAssay AID1508600 (Functional Genomics Laboratory (NCATS/FGL), 2020).
